Shown are actives, neighbours in structure and some others; about 2% of the full set was active somewhere.
SKKanGAS inh = blocks kanamycin growth of S. pyogenes SKKanGAS strain. BacTiter-Glo, 6 h. inhibition, % at 7.5 µM. hit rate 1.3% among 300,000. AID 1662;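 active = mean replicate score, as percent of positive control median, at least 50; inconclusive = mean below 50 but one replicate at or above 50; inactive = mean and every replicate below 50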;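 note: strain carries kanamycin resistance gene driven by streptokinase promoter and grows in 40 µg/ml kanamycin; loss of luminescence reflects streptokinase promoter inhibition or plain growth inhibition; 0% = median of DMSO wells and 100% = positive control at its reference dose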
Yeast superoxide = caloric restriction mimetics inhibiting age-related superoxide in yeast; hit rate 0.18% among 330,000; superoxide response (% of plate mean), % at 10 µM; S. cerevisiae aged cells, superoxide DHE fluorescence; active compounds read low;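 active = superoxide response under a set limit, about three screen SD below normal, cut at about 65% in these data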;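 note: yeast aged for seven days with compound at 30 °C before DHE staining; 100% = average MFI of all compound-treated wells on the plate with controls excluded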
Platelet DG rel = platelet dense granule release activity | inhibition, %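 (compounds screened at 7.5 µM in platelet-rich plasma)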 | human platelet-rich plasma, SFLLRN dense granule ATP release, luminescence | hit rate 0.22% among 300,000 | AID 1663;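 active = mean replicate score, as percent of positive control, at or above 50; inconclusive = mean below 50 but at least one replicate at or above 50; inactive = mean and every replicate below 50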
PolyA inhibitor = inhibitors of polyadenylation in S. cerevisiae | AID 1875 | hit rate 0.02% among 300,000 | S. cerevisiae SKY197-pL101 polyadenylation reporter, beta-gal luminescence; efflux-impaired pdr1/pdr3 knockout yeast; score 100 = 6 SD above DMSO | activity score, % at 12 µM;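 active = lowest replicate activity score at least 50, where 100 means six control SD above control mean; inconclusive = lowest score under 50 but half or more replicates reach 50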;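 note: yeast exposed to compound for 9 h at 30 °C; higher score means more reporter readthrough which indicates perturbed polyadenylation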
Calb FLC = C. albicans growth modulation with fluconazole | hit rate 0.57% among 300,000 | AID 1979 | growth inhibition, % (no concentration beside the values) | C. albicans CaCi-2 (fluconazole-resistant clinical isolate) + fluconazole, Alamar Blue growth, 48 h;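 active = growth inhibition above about 58% in most replicates, limit read from the data, passing the limit was not always enough; inconclusive = exactly half the replicates above a set limit; inactive = most replicates below a set limit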;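 note: all wells also contain fluconazole at 8 µg/ml as a sub-toxic cotreatment; 0% = median of DMSO wells and 100% = median of geldanamycin control wells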
Superoxide pick = confirmation of caloric restriction mimetics inhibiting yeast age-related superoxide. shares compounds with Yeast superoxide. S. cerevisiae aging, superoxide DHE fluorescence; active compounds read low. superoxide response (% of plate), % at 10 µM. hit rate 1% among 850. AID 434994;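 active = superoxide signal below 65% of the plate average of sample wells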;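 note: cells aged with compound for 7 days at 30 degrees C before staining; 100% equals mean DHE fluorescence of all compound wells on the plate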
DHE counter = DHE fluorescence interference, counter-screen artifact; shares compounds with Yeast superoxide; AID 435000; fluorescence response, % at 10 µM; 850 tested, under 10 active; S. cerevisiae BY4741, flow cytometry; active compounds read low;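 active = fluorescence response below 15%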;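 note: percent of the mean fluorescence averaged over all compound wells on the plate; lower means stronger quenching of DHE signal or ROS scavenging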
An asterisk follows results filed as active; i = inactive; ? = inconclusive; . = not tested or not shown.

SMILES | SKKanGAS inh | Yeast superoxide | Platelet DG rel | PolyA inhibitor | Calb FLC | Superoxide pick | DHE counter
CC1CCc2c(sc3nc(CN4CCOCC4)nc(N4CCc5ccccc5C4)c23)C1 (stereo unspecified) | 7.8 | 100.3 | 4.5 | 5.6 | 17.9 | . | .
COc1ccc(CN(CC(=O)NCCc2ccccc2)C(=O)CCC(=O)Nc2ccccn2)cc1 | -7.9 | 93.3 | 0.2 | -6.0 | -2.2 | . | .
Cc1cc(NC(=O)CSc2nnc(-c3ccc(S(=O)(=O)N4CCCC4)cc3)n2C)no1 | -3.2 | 51.1* | -5.6 | 1.6 | 3.2 | 89.8 | 108.2
Cc1ccc(N2CCN(C(=O)c3ccccc3Br)CC2)c(C)c1 | 2.2 | 97.8 | -2.7 | -0.2 | 8.8 | 101.5 | 95.8
CCOc1ccc(NC(=O)CCn2nc(C)c(S(=O)(=O)N3CCCCC3)c2C)cc1 | 5.1 | 58.3* | 9.4 | -9.8 | -2.4 | 98.6 | 98.5
N#C/C(=N\Nc1cccc(C(F)(F)F)c1)C(=O)c1ccsc1 | 32.6 | 63.7* | 0.8 | -26.8 | 22.8 | 107.8 | 106.2
O=C1/C(=C/c2cccnc2)CCC/C1=C\c1cccnc1 | . | 64.6* | . | . | . | 103.8 | 87.2
C=CCn1c(SCC(=O)NC2CCCCC2)nnc1-c1ccc(OC)cc1 | -5.8 | 56.7* | 9.3 | -2.5 | -4.8 | 114.0 | 111.5
C=CCn1c(=S)[nH]c2cc(C(=O)N3CCN(c4ccccc4OC)CC3)ccc2c1=O | . | 96.6 | . | . | . | . | .
COc1cc(S(=O)(=O)Nc2ccccc2C)ccc1Cl | 3.7 | 97.8 | -0.4 | -15.2 | -31.5 | 100.2 | 99.8
O=C(Nc1ccccc1)c1ccccc1NS(=O)(=O)c1ccc(Cl)s1 | 27.5 | 103.3 | 2.6 | -11.2 | -2.5 | . | .
C=CCn1c(SCC(=O)Nc2cc(C)c(Cl)cc2OC)nnc1-c1ccco1 | . | 97.5 | 0.8 | . | 12.4 | 103.7 | 97.2
CCCN(CCC)S(=O)(=O)c1ccc(C(=O)Nc2nnc(CSC)o2)cc1 | 28.1 | 89.5 | . | 9.0 | -1.0 | . | .
CCOC(=O)c1cnc2cc(-c3ccc(Br)cc3)nn2c1C | 2.6 | 95.7 | 15.6 | -4.1 | -6.9 | 114.1 | 114.4
CC1(C)CC(=O)C=C(Nc2ccc(F)c(Cl)c2)C1 | 2.6 | 62.2* | -3.6 | -6.5 | -11.6 | 98.9 | 94.6
Cc1ccc(C)c(N2CCN(C(=O)c3ccccc3Br)CC2)c1 | 2.3 | 107.6 | -2.1 | -10.6 | 2.4 | 100.9 | 105.4
COc1ccccc1NC(=O)CSc1ccc(-c2ccc(-n3ccnc3)cc2)nn1 | -1.9 | 99.2 | -17.4 | 7.8 | 1.0 | 105.2 | 90.1
O=S(=O)(NCCn1ccc2ccccc21)c1ccccc1 | -6.1 | 64.8* | 19.2 | ? | -5.7 | 110.1 | 107.0
Cc1nc2cc(-c3ccccc3)[nH]n2c(=O)c1C | 8.0 | 96.2 | 4.0 | 11.8 | 8.6 | 94.1 | 93.3
CN(C)c1ccnc(Nc2ccccc2)c1C#N | 4.1 | 116.6 | 1.3 | 8.3 | -15.7 | . | .
CC(=O)Nc1ccc(NS(=O)(=O)c2ccccc2)cc1 | 4.7 | 97.3 | 6.2 | 5.4 | -9.5 | 104.1 | 88.3
O=c1cc(-c2ccccc2)nc2cc(-c3ccc(F)cc3)[nH]n12 | 25.9 | 106.0 | 0.6 | -10.1 | 3.5 | 92.3 | 93.5
CCOc1ccc(N=Nc2cc(C(C)C)ccc2O)cc1 | -2.7 | 103.4 | 1.1 | 9.3 | 0.8 | . | .
O=C1CCCN1S(=O)(=O)c1ccc(F)cc1 | -7.1 | 95.5 | 7.0 | 5.6 | 6.4 | . | .
COc1cccc(NS(=O)(=O)c2c(C)cc(C)cc2C)c1 | -1.2 | 97.6 | 3.4 | 6.0 | ? | 95.0 | 92.3
SMILES | SKKanGAS inh | Yeast superoxide | Platelet DG rel | PolyA inhibitor | Calb FLC | Superoxide pick | DHE counter
COc1cc2c(C(=O)N3CCN(c4cccc(Cl)c4)CC3)cn(C)c(=O)c2cc1OC | 10.4 | 103.1 | -4.3 | 3.3 | -11.5 | . | .
CCCCN(C)S(=O)(=O)c1ccc(C(=O)Nc2nnc(C3=COCCO3)o2)cc1 | 8.9 | 117.6 | 7.2 | 5.8 | 27.7 | 99.4 | 110.0
C#CCSc1nnc(-c2ccc([N+](=O)[O-])cc2)o1 | -0.3 | 54.0* | -0.5 | 2.2 | -10.8 | 72.5 | 92.9
COc1cc2c(cc1OC)CN(C(=O)/C=C/c1cc(OC)c(OC)c(OC)c1)CC2 | -3.2 | 63.4* | -3.6 | 6.4 | 5.8 | 97.4 | 98.4
COc1ccccc1OCCNC(=O)c1ccc(Br)cc1 | -9.4 | 57.9* | 13.8 | -3.7 | 2.9 | 81.3 | 99.6
CCN(c1ccccc1)S(=O)(=O)c1ccc(C(=O)Nc2nnc(C3CC3)o2)cc1 | 77.7* | 99.0 | 14.9 | 2.6 | 78.6* | 97.4 | 90.2
COc1cc(SC)ccc1C(=O)N1CCN(c2ccccc2)CC1 | -7.8 | 93.7 | -3.1 | -17.0 | 20.5 | 102.3 | 99.4
Cc1[nH]n(-c2ccccc2)c(=O)c1C(=O)c1ccccc1 | -5.4 | 107.3 | -10.2 | 17.4 | . | . | .
CCS(=O)(=O)N1CCC(NC(=O)C(Cc2cccc(OC)c2OC)NC(C)=O)CC1 (stereo unspecified) | 0.6 | . | -2.0 | -1.1 | -5.2 | . | .
CCCOc1cccc(-c2cc(C(=O)N/N=C/c3cccnc3)c3ccccc3n2)c1 | . | 138.6 | . | . | 37.1 | . | .
O=C(COc1ccc(S(=O)(=O)N2CCCC2)cc1)N1CCN(c2ccccc2F)CC1 | -5.2 | 100.8 | -19.5 | -12.3 | 3.4 | . | .
Cc1ccccc1NC(=O)CSc1ccc(-c2ccc(-n3cccn3)cc2)nn1 | -0.1 | 118.5 | 13.3 | 2.5 | -1.2 | 99.4 | 96.0
Clc1cccc(-c2ccc(C=Nc3ccc(N4CCOCC4)cc3)o2)c1 | -4.0 | 52.9* | -1.8 | -15.8 | -1.9 | 93.3 | 96.2
COc1ccc(S(=O)(=O)Nc2cc(Cl)ccc2OC)cc1 | -2.2 | 89.3 | -8.4 | -4.1 | 2.8 | 109.5 | 108.4
COc1ccc(S(=O)(=O)N2CCC(C(=O)NC3CCCCC3)CC2)cc1OC | -1.9 | 101.2 | . | -15.3 | -2.2 | . | .
CCN(CC)Cc1cc(NC2=NS(=O)(=O)c3ccccc32)ccc1OC(=O)C(C)C | -0.6 | 94.3 | 1.3 | 7.6 | 21.0 | . | .
C=CCNC(=S)NCC | -14.1 | 65.1* | -8.8 | 27.8 | . | 97.8 | 96.5
CSc1cccc(NS(=O)(=O)c2ccccc2)c1 | 0.4 | 104.1 | 2.2 | -1.2 | 25.0 | 100.1 | 102.2
O=c1c2ccc(Cl)cc2nc(-c2ccc([N+](=O)[O-])cc2)n1O | 1.4 | 54.0* | 0.4 | 40.2 | 86.9* | 86.8 | 90.1
COc1ccc(C)cc1S(=O)(=O)Nc1cc(Cl)ccc1Cl | 7.9 | 90.8 | 5.2 | -26.4 | 1.4 | 92.2 | 96.8
Cc1ccc(-c2nnc(Nc3ccccc3)c3ccccc23)cc1S(=O)(=O)NCC1CCCO1 (stereo unspecified) | 18.1 | 84.6 | 3.7 | 2.6 | 60.8* | 97.9 | 102.4
COc1cc(OC)cc(C(=O)NCC2CCCN(C(=O)c3oc(C)cc3C)C2)c1 (stereo unspecified) | 0.1 | 95.5 | -3.1 | 23.8 | 2.2 | . | .
Cc1cc(/C=N/NC(=O)C(O)(c2ccccc2)c2ccccc2)c(C)n1-c1ccc(C(=O)O)cc1 | -0.7 | 55.5* | -4.0 | 1.3 | -2.6 | 96.4 | 105.2
